MEP2-GFP yeast = modulators of TOR pathway MEP2-GFP in S. cerevisiae | S. cerevisiae MEP2-GFP strain, flow cytometry GFP, 3 h; 100% = DMSO control level | GFP response vs DMSO, % at 10 µM | hit rate 0.51% among 330,000 | AID 2016;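 active = GFP response versus DMSO above a set limit, roughly screen mean plus 3 SD, cut at about 180% in these data; inconclusive = fewer than 70 cells counted for a yeast strain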;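 note: median GFP fluorescence of the barcode-gated MEP2-GFP cells per well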
LAP4 TOR yeast = yeast TOR pathway LAP4-GFP modulation; S. cerevisiae LAP4-GFP multiplex, flow cytometry GFP, 3 h; median GFP as percent of DMSO wells; GFP response vs DMSO, % at 10 µM; hit rate 0.34% among 320,000; AID 2023;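 active = GFP response vs DMSO above a set limit, about the screen mean plus 3 SD, cut at about 150% in these data; inconclusive = under 70 cell events counted for the yeast strain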
CIT2-GFP yeast = alters CIT2-GFP fluorescence in TOR pathway yeast screen | S. cerevisiae CIT2-GFP strain, flow cytometry, 3 h; 100 means same as DMSO wells | GFP response vs DMSO, % at 10 µM | hit rate 0.065% among 320,000;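 active = GFP response relative to DMSO above a set limit, near the screen mean plus 3 SD, cut at about 150% in these data; inconclusive = Fewer than 70 cells measured for a yeast strain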;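 note: ratio of well median GFP fluorescence to mean of DMSO wells on the plate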
AGP1-GFP MLPCN = alters AGP1-GFP fluorescence in TOR pathway yeast screen | GFP response vs DMSO, % at 10 µM | S. cerevisiae AGP1-GFP multiplex flow cytometry, 3 h; GFP as percent of DMSO wells | hit rate 0.02% among 320,000;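 active = GFP response relative to DMSO above a set limit, near screen average plus 3 SD, cut at about 150% in these data; inconclusive = fewer than 70 cells counted for the yeast strain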;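 note: median GFP channel fluorescence of the gated AGP1 strain per well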
RPL19A-GFP yeast = yeast TOR pathway RPL19A-GFP modulation | S. cerevisiae RPL19A-GFP strain, flow cytometry, 3 h; active compounds read low | percent response vs DMSO, % at 10 µM | hit rate 0.3% among 330,000;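 active = percent response vs DMSO below 50%; inconclusive = fewer than 70 events counted for the yeast strain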;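 note: median channel GFP fluorescence of the barcoded RPL19A-GFP strain; lower means less RPL19A-GFP as with rapamycin TOR inhibition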
Hits are given with their value; [ ] = another dose, or the depositor's remark. Hits are enriched below; roughly 0.89% of the tested compounds scored in any of these assays.

Results for O=C1N(Cc2ccccc2)CCCC12CCCN(Cc1ccccc1)C2=O ?
MEP2-GFP yeast: 273[may fluoresce violet]; LAP4 TOR yeast: inactive; CIT2-GFP yeast: inconclusive; AGP1-GFP MLPCN: inconclusive; RPL19A-GFP yeast: 34[may fluoresce violet]

Results for CNS(=O)(=O)c1ccc(CCC(=O)N2CCOCC2)cc1 ?
MEP2-GFP yeast: inactive; LAP4 TOR yeast: inactive; CIT2-GFP yeast: inactive; AGP1-GFP MLPCN: inactive; RPL19A-GFP yeast: inactive

What do the screens show for `COc1ccccc1CCC(=O)Nc1ccc(C)cc1Cl`?
MEP2-GFP yeast: inactive; LAP4 TOR yeast: inactive; CIT2-GFP yeast: inactive; AGP1-GFP MLPCN: inactive; RPL19A-GFP yeast: inactive

What do the screens show for `CC1(C)CCC[C@]2(C)[C@H]3CC(=O)O[C@]3(C)CC[C@@H]12`?
MEP2-GFP yeast: inactive; LAP4 TOR yeast: inactive; CIT2-GFP yeast: inactive; AGP1-GFP MLPCN: inactive; RPL19A-GFP yeast: inactive

Results for CCc1ccc2c(c1)C1(NN=C(c3cccc4ccccc34)S1)C(=O)N2 (stereo unspecified) ?
MEP2-GFP yeast: inactive; LAP4 TOR yeast: 168; CIT2-GFP yeast: inactive; AGP1-GFP MLPCN: inactive; RPL19A-GFP yeast: inactive

What do the screens show for `O=C(/C=C/c1ccccc1[N+](=O)[O-])N1CCc2ccccc2C1`?
MEP2-GFP yeast: inactive; LAP4 TOR yeast: inactive; CIT2-GFP yeast: inactive; AGP1-GFP MLPCN: inactive; RPL19A-GFP yeast: inactive

Results for CC(C)(C)C(=O)NCC12C=CC(O1)C1C(=O)N(c3ccccc3)C(=O)C12 (stereo unspecified) ?
MEP2-GFP yeast: inactive; LAP4 TOR yeast: inactive; CIT2-GFP yeast: inactive; AGP1-GFP MLPCN: inactive; RPL19A-GFP yeast: inactive

What do the screens show for `O=C1CNC(=O)N1`?
MEP2-GFP yeast: 236[may fluoresce violet]; LAP4 TOR yeast: inactive; CIT2-GFP yeast: inconclusive; AGP1-GFP MLPCN: inconclusive; RPL19A-GFP yeast: 40[may fluoresce violet]

What do the screens show for `Cc1ccc(C(C[N+](=O)[O-])Sc2ccc(N)cc2)cc1` (stereo unspecified)?
MEP2-GFP yeast: inactive; LAP4 TOR yeast: 201; CIT2-GFP yeast: inactive; AGP1-GFP MLPCN: inactive; RPL19A-GFP yeast: inactive

What do the screens show for `CCc1ccc(Nc2nnc(SCC(=O)Nc3sccc3C(N)=O)s2)cc1`?
MEP2-GFP yeast: 194[may fluoresce violet]; LAP4 TOR yeast: inactive; CIT2-GFP yeast: inconclusive; AGP1-GFP MLPCN: inactive; RPL19A-GFP yeast: 40[may fluoresce violet]

Results for CN(C)S(=O)(=O)c1cccc(-c2nnc(SCCNCCO)n2-c2ccc(F)cc2)c1 ?
MEP2-GFP yeast: inactive; LAP4 TOR yeast: inactive; CIT2-GFP yeast: inactive; AGP1-GFP MLPCN: inactive; RPL19A-GFP yeast: inactive

Results for CC1CCN(C(=O)COc2ncnc3ccccc23)CC1 ?
MEP2-GFP yeast: 289[may fluoresce violet]; LAP4 TOR yeast: inactive; CIT2-GFP yeast: inconclusive; AGP1-GFP MLPCN: inconclusive; RPL19A-GFP yeast: 46[may fluoresce violet]

Results for Cc1ccc(C(=O)N/C(=C/c2ccco2)C(=O)N2CCOCC2)cc1 ?
MEP2-GFP yeast: inactive; LAP4 TOR yeast: 174; CIT2-GFP yeast: inactive; AGP1-GFP MLPCN: inactive; RPL19A-GFP yeast: inactive

Results for COC(=O)[C@H](Cc1ccccc1)NC(=O)c1ccc2ccccc2n1 ?
MEP2-GFP yeast: inactive; LAP4 TOR yeast: inactive; CIT2-GFP yeast: inactive; AGP1-GFP MLPCN: inactive; RPL19A-GFP yeast: inactive

Results for O=C(NCCO)c1c(O)c2cccc3c2n(c1=O)CC3 ?
MEP2-GFP yeast: inactive; LAP4 TOR yeast: inactive; CIT2-GFP yeast: inactive; AGP1-GFP MLPCN: inactive; RPL19A-GFP yeast: inactive

What do the screens show for `COc1ccc(C2CC(c3ccccc3)=NN2S(=O)(=O)c2ccccc2)cc1` (stereo unspecified)?
MEP2-GFP yeast: 235; LAP4 TOR yeast: 191; CIT2-GFP yeast: inactive; AGP1-GFP MLPCN: inactive; RPL19A-GFP yeast: inactive

What do the screens show for `O=C(Nc1nc2c(s1)CCCC2)c1cc2n(n1)C(C(F)(F)F)CC(C1CC1)N2` (stereo unspecified)?
MEP2-GFP yeast: 182[may fluoresce violet]; LAP4 TOR yeast: inactive; CIT2-GFP yeast: inconclusive; RPL19A-GFP yeast: inactive

Results for CC1CN(C(=O)CSc2nc(N)cc(N)n2)CC(C)O1 (stereo unspecified) ?
MEP2-GFP yeast: inactive; LAP4 TOR yeast: inactive; CIT2-GFP yeast: inactive; AGP1-GFP MLPCN: inactive; RPL19A-GFP yeast: inactive

What do the screens show for `Cc1ccc(NC(=O)N2CCCC2C(=O)NCc2ccc(Cl)cc2)cc1` (stereo unspecified)?
MEP2-GFP yeast: inactive; LAP4 TOR yeast: inactive; CIT2-GFP yeast: inactive; AGP1-GFP MLPCN: inactive; RPL19A-GFP yeast: inactive

How did O=C1OCCN1C(=O)[C@H]1[C@H](c2ccc(F)cc2)C(c2ccc(F)cc2)=NN1c1ccc(Br)cc1 do in these assays?
MEP2-GFP yeast: 383.1[may fluoresce violet]; LAP4 TOR yeast: inactive; CIT2-GFP yeast: inconclusive; AGP1-GFP MLPCN: inactive; RPL19A-GFP yeast: inactive

How did CCN=C1S/C(=C\c2ccc(N3CCOCC3)cc2C)C(=O)N1CC do in these assays?
MEP2-GFP yeast: inactive; LAP4 TOR yeast: inactive; CIT2-GFP yeast: inactive; AGP1-GFP MLPCN: inactive; RPL19A-GFP yeast: inactive

Results for Cc1cc(C)c(NC(=O)CN2C(=O)NC3(CCCc4ccccc43)C2=O)c(Cl)c1 (stereo unspecified) ?
MEP2-GFP yeast: inactive; LAP4 TOR yeast: inactive; CIT2-GFP yeast: inactive; AGP1-GFP MLPCN: inactive; RPL19A-GFP yeast: inactive

Results for Cc1ccc(S(=O)(=O)N(CC(=O)Nc2ccccc2C(=O)O)c2ccccc2C)cc1 ?
MEP2-GFP yeast: inactive; LAP4 TOR yeast: inactive; CIT2-GFP yeast: inactive; AGP1-GFP MLPCN: inactive; RPL19A-GFP yeast: inactive

Results for CC(=O)OCC1=C(C(=O)O)N2C(=O)C(NC(=O)CC(C)c3ccccc3)C2SC1 (stereo unspecified) ?
MEP2-GFP yeast: inactive; LAP4 TOR yeast: inactive; CIT2-GFP yeast: inactive; AGP1-GFP MLPCN: inactive; RPL19A-GFP yeast: inactive

Results for O=C(c1ccc2c(c1)OCO2)N1CCC(Cc2ccccc2)CC1 ?
MEP2-GFP yeast: 273[may fluoresce violet]; LAP4 TOR yeast: inactive; CIT2-GFP yeast: inconclusive; AGP1-GFP MLPCN: inconclusive; RPL19A-GFP yeast: 26[may fluoresce violet]

How did Cc1ccc(NC(=S)N2CCSC2c2cccs2)cc1 (stereo unspecified) do in these assays?
MEP2-GFP yeast: 182; LAP4 TOR yeast: 155; CIT2-GFP yeast: 165; AGP1-GFP MLPCN: inactive; RPL19A-GFP yeast: inactive

How did Cc1oc2cc3c(C(=O)N4CCCCC4)c(C)oc3cc2c1C(=O)N1CCCCC1 do in these assays?
MEP2-GFP yeast: 259[may fluoresce violet]; LAP4 TOR yeast: inactive; CIT2-GFP yeast: inconclusive; AGP1-GFP MLPCN: inconclusive; RPL19A-GFP yeast: 46[may fluoresce violet]

Results for CCOc1ccc(/C=C/C(=O)OC(C)C(=O)NC2CCCCC2C)cc1OC (stereo unspecified) ?
MEP2-GFP yeast: inactive; LAP4 TOR yeast: inactive; CIT2-GFP yeast: inactive; AGP1-GFP MLPCN: inactive; RPL19A-GFP yeast: inactive
